Results reported in PubChem BioAssay.
Calls of active or inactive are those of the source. Cut-off read from the data, not from the text of the source, unless noted: active = inhibition above about 80%; inactive = the rest.

Experiments:
[1] = viability loss with induced miR-34 in A549 – imaging, A549 dox-inducible miR-34, nuclei and caspase counts, primary screen (AID 1347080;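 active = compounds whose cell count with miR-34 switched on is under 0.7 times the count with it off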); conditions: A549 miR-34 inducible, Hoechst nuclei count, 48 h
[2] = MELAS cybrid and Rieske KO viability enhancers – cell-based, MELAS cybrids, Rieske KO mouse fibroblasts, CellTiter-Glo, primary screen (AID 1508586;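 active = mean z-score across replicates of 1.96 or higher in either the MELAS or the Rieske mutant cell line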;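 note: z relative to plate mean and SD of compound and empty wells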); conditions: low glucose
[3] = growth inhibition, single agent or in combination, cell-based, chromothripsis tumors, cisplatin or BGB combos (AID 1671449); conditions: LFS_MB_P medulloblastoma cells;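 note: cells exposed for 96 hours; 0% = vehicle DMSO and 100% = killing by high DMSO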
[4] = growth inhibition, single agent and combos, cell-based, chromothripsis tumors, cisplatin or BGB combos (AID 1671450); conditions: HDN33 neuroblastoma cells, stronger effect = higher value;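 note: cells exposed to compound for four days; 0% = vehicle DMSO and 100% = cell killing by high DMSO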
[5] = growth inhibition, single agents and combos, ICB984, cell-based, cisplatin or BGB combos, synergistic combos for chromothripsis tumors (AID 1671451; call rule not given here;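 note: cells exposed for 96 hours before readout; 0% = vehicle DMSO and 100% = killing by high DMSO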); conditions: ICB984 medulloblastoma cells, drug combinations, stronger effect = higher value
[6] = growth inhibition, single agents and combos, LFS_MB_1R, cell-based, cisplatin or BGB combos, synergistic combos for chromothripsis tumors (AID 1671452); conditions: LFS_MB_1R medulloblastoma cells, stronger effect = higher value;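 note: cells exposed for 96 hours before readout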
[7] = growth inhibition, single agents and combos, HTB85, cell-based, BGB or cisplatin IC20 combos, synergistic combos for chromothripsis tumors (AID 1671453); conditions: HTB85 osteosarcoma cells, drug combinations, stronger effect = higher value;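 note: cells exposed for 96 hours before readout; 0% = vehicle DMSO and 100% = high DMSO killing control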
[8] = growth inhibition, single agents and combos, CRL2098, cell-based, BGB or cisplatin IC20 combos, synergistic combos for chromothripsis tumors (AID 1671454); conditions: CRL2098 osteosarcoma cells, drug combinations, stronger effect = higher value;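 note: cells exposed for 96 h before readout; 0% = vehicle DMSO and 100% = killing by high DMSO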
[9] = growth inhibition, single agents and combos, HD-MB03, cell-based, BGB or cisplatin IC20 combos, synergistic combos for chromothripsis tumors (AID 1671455; in the data active = inhibition above about 83%;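 note: 0% = vehicle DMSO and 100% = high DMSO as cytotoxic control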); conditions: HD-MB03 medulloblastoma cells, stronger effect = higher value
[10] = growth inhibition, single agents and combos, UWB1.289, cell-based, BGB or cisplatin combos, synergistic combos for chromothripsis tumors (AID 1671456); conditions: UWB1.289 ovarian carcinoma cells, stronger effect = higher value;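 note: cells exposed to compound for four days; 0% = vehicle DMSO and 100% = killing by high DMSO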
[11] = growth inhibition, single agents and combos, LFS_MB_2R, cell-based, cisplatin combos, synergistic combos for chromothripsis tumors (AID 1671457); conditions: LFS_MB_2R medulloblastoma cells, stronger effect = higher value;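 note: cells exposed to compound for four days before readout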
[12] = growth inhibition, MDA-MB-436, cell-based, BGB or cisplatin combos, synergistic combos for chromothripsis tumors (AID 1671458; call rule not given here;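 note: cells exposed for 96 hours; 0% = vehicle DMSO and 100% = killing by high DMSO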); conditions: MDA-MB-436 breast carcinoma growth inhibition, drug combinations, stronger effect = higher value
[13] = UWB1.289_BRCA1 ovarian cancer growth, cell-based, BGB or cisplatin combinations (AID 1671459); conditions: UWB1.289 BRCA1 ovarian carcinoma, drug combinations, stronger effect = higher value
[14] = drug combination toxicity in non-malignant astrocytes – cell-based, BGB or cisplatin IC20 combos, cytotoxicity control for chromothriptic childhood tumor combination screen (AID 1671460); conditions: Human astrocytes, viability inhibition, drug combinations, at 0.5 µM, stronger effect = higher value;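 note: cells exposed to compounds for 96 hours before viability readout; 0% = vehicle and 100% = killing control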
[15] = BT084 cell growth, single and combined drugs, ICGC_MB145, cisplatin and BGB IC40 combos (AID 1671461); conditions: BT084 medulloblastoma cells, drug combinations, stronger effect = higher value;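 note: cells exposed to drugs for 96 hours; 0% = vehicle DMSO and 100% = high DMSO full killing control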
[16] = RCMB18 cell growth, single agent and combined, cisplatin and BGB IC40 combos (AID 1671462); conditions: RCMB18 medulloblastoma cells, stronger effect = higher value;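 note: cells exposed to compound for four days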
[17] = CRL1545 cell growth, single agent and combined, cisplatin and BGB IC20 combos (AID 1671464); conditions: CRL1545 osteosarcoma cells, stronger effect = higher value;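 note: cells exposed to compound for 96 hours before readout; 0% = vehicle DMSO and 100% = high DMSO killing control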
[18] = measured here: combination with BGB IC40, at 0.05 µM
[19] = measured here: with BGB IC20 combination, at 0.5 µM
[20] = measured here: with cisplatin IC20 combination, at 0.5 µM
[21] = measured here: combination with cisplatin, at 0.5 µM
[22] = measured here: combination with cisplatin, at 5 µM

## COc1ccccc1S(=O)(=O)Nc1ccc2c(c1)CN(C)C(=O)N2
[1]; stronger effect = lower value, cell number ratio, induced over uninduced
  fold change: 1.02 (inactive)
[1]; measured here: relative caspase fold change +Dox/-Dox
  fold change: 0.364
[1]; measured here: total cells with miR-34 induction, stronger effect = lower value
  cell count: 6410
[1]; measured here: total cells without miR-34 induction
  cell count: 6310
[2]; MELAS cybrid survival, CellTiter-Glo 48 h, stronger effect = higher value
  z-score: 0.202 (inactive)
[2]; Rieske KO mouse fibroblast survival, CellTiter-Glo 72 h
  z-score: -0.445
[3]; at 0.5 µM, stronger effect = higher value
  inhibition: -27% (inactive)
[3]; measured here: combination with BGB IC20, at 0.005 µM
  inhibition: -35.7%
[3]; measured here: combination with BGB IC40, at 0.005 µM
  inhibition: -46.6%
[3]; [18]
  inhibition: -41.2%
[3]; measured here: combination with cisplatin, at 0.5 µM, stronger effect = higher value
  inhibition: -73.8%
[3]; measured here: combination with cisplatin, at 5 µM, stronger effect = higher value
  inhibition: 27.9%
[4]; BGB combo, at 5 µM
  inhibition: 10.4%
[4]; at 0.5 µM
  inhibition: -28.2% (inactive)
[4]; cisplatin combo, at 5 µM
  inhibition: 19.3%
[4]; [19]
  inhibition: -28.2%
[4]; [20]
  inhibition: -25.5%
[4]; single agent, at 5 µM
  inhibition: 26.1%
[5]; BGB IC20 combo, at 0.005 µM
  inhibition: 0.625%
[5]; BGB IC40 combo, at 0.005 µM
  inhibition: -32.2%
[5]; BGB IC40 combo, at 0.05 µM
  inhibition: 2.94%
[5]; at 0.5 µM
  inhibition: -27.9% (inactive)
[5]; cisplatin combo, at 0.05 µM
  inhibition: -1.96%
[5]; cisplatin combo, at 0.5 µM
  inhibition: -28%
[5]; cisplatin combo, at 5 µM
  inhibition: -22.2%
[5]; measured here: 5 uM single agent, at 5 µM
  inhibition: -15.3%
[6]; at 0.5 µM
  inhibition: -15.2% (inactive)
[6]; [18]
  inhibition: -24.6%
[6]; [21]
  inhibition: -10.4%
[6]; [22]
  inhibition: 42.8%
[7]; at 0.5 µM
  inhibition: -7.92% (inactive)
[7]; measured here: with BGB IC20, at 0.5 µM
  inhibition: 9.14%
[7]; measured here: with BGB IC20, at 5 µM
  inhibition: 38.2%
[7]; measured here: with cisplatin IC20, at 0.5 µM
  inhibition: -13.9%
[7]; measured here: with cisplatin IC20, at 5 µM
  inhibition: 31.4%
[7]; single agent, at 5 µM
  inhibition: 32.5%
[8]; at 0.5 µM
  inhibition: -31.4% (inactive)
[8]; measured here: combination with BGB at IC20, at 0.5 µM
  inhibition: 0.952%
[8]; measured here: combination with cisplatin at IC20, at 0.5 µM
  inhibition: -85.9%
[9]; at 0.5 µM
  inhibition: -5.44% (inactive)
[9]; measured here: combo with BGB at IC20, at 0.5 µM
  inhibition: -9.22%
[9]; measured here: combo with cisplatin at IC20, at 0.5 µM
  inhibition: -6.26%
[10]; at 0.5 µM
  inhibition: -14.3% (inactive)
[10]; measured here: inhibition with BGB combination, at 0.05 µM
  inhibition: -45%
[10]; measured here: inhibition with cisplatin combination, at 0.05 µM
  inhibition: -24.9%
[11]; at 0.5 µM
  inhibition: -17.7% (inactive)
[11]; [21]
  inhibition: -4.41%
[11]; [22]
  inhibition: 24.4%
[12]; at 0.5 µM
  inhibition: -11.9% (inactive)
[12]; measured here: BGB combination, at 0.5 µM
  inhibition: -2.15%
[12]; measured here: BGB combination, at 5 µM
  inhibition: -5.52%
[12]; measured here: cisplatin combination, at 0.5 µM
  inhibition: -32.4%
[12]; measured here: cisplatin combination, at 5 µM
  inhibition: -10.1%
[13]; BGB combination, concentration series, at 5 µM
  inhibition: 37.7%
[13]; at 0.5 µM
  inhibition: -12% (inactive)
[13]; cisplatin combination, concentration series, at 5 µM
  inhibition: 55.6%
[14]
  inhibition: 9.7% (inactive)
[14]; measured here: combo with BGB IC20
  inhibition: 13.1%
[14]; measured here: combo with cisplatin IC20
  inhibition: 4.75%
[15]; at 0.5 µM
  inhibition: -13.5% (inactive)
[15]; cisplatin combination, at 0.5 µM
  inhibition: -9.06%
[15]; cisplatin combination, at 5 µM
  inhibition: 15.1%
[15]; measured here: BGB IC40 combination 0.05 uM, at 0.05 µM
  inhibition: -35.9%
[15]; single agent, at 5 µM
  inhibition: 28.1%
[16]; at 0.5 µM
  inhibition: -15.3% (inactive)
[16]; cisplatin combo, at 5 µM
  inhibition: 7.58%
[16]; measured here: BGB IC40 combination, at 0.05 µM
  inhibition: -26.3%
[16]; [21]
  inhibition: -32.4%
[16]; single agent, at 5 µM
  inhibition: 7.98%
[17]; at 0.5 µM
  inhibition: -26.6% (inactive)
[17]; [19]
  inhibition: -39.9%
[17]; [20]
  inhibition: -21.9%
[17]; single agent, at 0.05 µM
  inhibition: -32%
[17]; single agent, at 5 µM
  inhibition: 6.08%
